Compound activity (PubChem)
The list is not random: actives were taken first. Their share in the collection is about 21%.
VP16 counter = counter-screen for ROR gamma inhibitors: Gal4-VP16 reporter; Drosophila S2 Gal4-VP16 UAS-luciferase, luminescence, 20 h; actives 3.5% (n = 310,000); Potency, µM (doses to about 53.6 µM), hits mostly inhibitors;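 further: Gal4-VP16 expression switched on by copper sulfate through the metallothionein promoter; nearly all actives have a fitted effect of over 50% in size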
ELG1 DNA repair = inhibitors of ELG1-dependent DNA repair in HEK293T cells; actives 2.3% (n = 330,000); HEK293T ELG1-luciferase reporter, luminescence, 16 h; DNA damage induced by 5-fluorouridine; Potency, µM (doses to about 46.1 µM), actives largely listed as inhibitors; AID 504467; further: nearly all actives have a fitted effect of over 55% in size
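Cells (2,000 per well) received 5-fluorouridine plus test compound or DMSO and were incubated 16 hr at 37 °C, 5% CO2. Luciferase activity was read by luminescence 30 min after ONE-Glo addition; signal suppression marked inhibition of damage-induced ELG1 function.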
TDP1 cell noCPT = qHTS for Inhibitors of human tyrosyl-DNA phosphodiesterase 1 (TDP1): qHTS in cells in absence of CPT | DT40 Tdp1-/- hTDP1 cells, no CPT, ATP luminescence, 48 h | Potency, µM (highest dose often 46.2 µM), usual class: inhibitors | actives 15% (n = 420,000); further: nearly all actives have a fitted effect of over 55% in size
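Readout: luminescence from CellTiter-Glo after 30 min in the dark at RT. Cells: DT40 Tdp1-/- with stable hTDP1, 400/well. Exposure: compounds alone, ≥48 hr, 37 °C.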
TDP1 cell CPT = DT40-hTDP1 cell growth loss with CPT; actives 12% (n = 420,000); Potency, µM (titrated, usually from 46.2 µM), actives largely listed as inhibitors; chicken DT40 Tdp1-/-;hTDP1 cells + 20 nM CPT, ATP luminescence, 48 h; AID 686979; further: nearly all actives have a fitted effect of over 55% in size
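Chicken DT40 Tdp1-/- cells stably complemented with human TDP1 were seeded at 400 cells/well in medium containing 20 nM camptothecin, exposed to pin-transferred compounds, and grown at 37 °C for at least 48 hr. Viability was read as ATP luminescence.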
IL-1B inflam inh = inflammasome signaling inhibition, IL-1 beta readout. THP-1 LPS/ATP IL-1B secretion, AlphaLISA, 16 h; stronger effect = lower value. activity change, % at 57.5 µM. actives 4.7% (n = 360,000). AID 743279; in the data active means activity change below about -50%; inconclusive means mostly about -30% to -49%
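Secreted IL-1B measured by AlphaLISA bead assay after 16 h compound exposure of THP-1 cells; compounds (final up to 57.5 uM) added 1 h before LPS (250 ng/mL) and ATP (1.25 mM) stimulation; lower signal means less secretion.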
RORgamma inh = ROR gamma (mouse) transcription inhibition. Potency, µM (series often up to 53.6 µM), most hits filed as inhibitors. AID 2551. actives 5.4% (n = 310,000). P51450. Drosophila S2 Gal4-RORgamma UAS-luciferase reporter, 20 h; further: nearly all actives have a fitted effect of over 60% in size
Target sequence (P51450 whole entry, looked up, the tested form may be a part): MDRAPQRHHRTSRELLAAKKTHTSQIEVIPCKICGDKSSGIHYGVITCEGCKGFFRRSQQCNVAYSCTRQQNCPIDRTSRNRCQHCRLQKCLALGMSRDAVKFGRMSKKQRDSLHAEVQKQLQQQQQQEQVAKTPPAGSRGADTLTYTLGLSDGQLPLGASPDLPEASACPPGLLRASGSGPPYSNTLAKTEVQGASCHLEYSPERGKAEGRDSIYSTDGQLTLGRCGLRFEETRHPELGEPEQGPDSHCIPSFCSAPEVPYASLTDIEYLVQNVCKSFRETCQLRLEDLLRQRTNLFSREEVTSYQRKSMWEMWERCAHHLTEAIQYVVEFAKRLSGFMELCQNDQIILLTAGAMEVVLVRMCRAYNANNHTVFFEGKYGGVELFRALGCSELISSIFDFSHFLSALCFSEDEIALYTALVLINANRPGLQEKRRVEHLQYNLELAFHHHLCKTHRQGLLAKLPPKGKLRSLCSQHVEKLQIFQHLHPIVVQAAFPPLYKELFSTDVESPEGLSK
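Compounds are pin-transferred onto Drosophila Schneider cells expressing a copper-inducible Gal4–ROR gamma transactivation domain fusion. After 1 hr, copper sulfate is added to 700 uM final; luciferase is read 20 hr later.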
Each line names hits and unclear results; the compound was inactive in the other large screens; ! = a repeat was not active. Unless noted, the call rests on the fitted dose curve; in most records, active means well fitted curve in the direction sought with a large enough effect; inconclusive means small, poorly fitted or top-dose-only effect, or another doubt; inactive means no such curve, though single readings can be large; an effect the other way counts as inactive or inconclusive.

COC(=O)[C@H]1C[C@H](OC(=O)NC2CC2)[C@@]2(O)CN(S(=O)(=O)c3ccc(C)cc3)CC2[C@H]1C(=O)OC (stereo partly drawn)	none (no result: VP16 counter, ELG1 DNA repair, RORgamma inh)
Cc1ccc(C)c(NC(=O)c2cnc(N3CCCC3)nc2C)c1	TDP1 cell noCPT inconclusive (no result: VP16 counter, ELG1 DNA repair, IL-1B inflam inh, RORgamma inh)
COc1ccc(F)cc1C(=O)C1CCCN(Cc2cnc(N3CCCC3)s2)C1 (stereo not drawn)	ELG1 DNA repair inconclusive
CC(C)(C)c1nn(-c2ccccc2)c2[nH]c(=O)c(CNCc3ccc4c(c3)OCO4)cc12	TDP1 cell noCPT inconclusive, TDP1 cell CPT 18µM, RORgamma inh inconclusive
O=C(CNC(=O)c1ccccc1F)NCCN1C(=O)S/C(=C\c2ccccc2Cl)C1=O	VP16 counter inconclusive, TDP1 cell noCPT inconclusive
Cc1cc(C)c2nc(C)cc(N/N=C/c3ccc(O)cc3)c2c1	VP16 counter 4.5µM, TDP1 cell noCPT 3.3µM, TDP1 cell CPT 3.3µM, IL-1B inflam inh -98, RORgamma inh inconclusive
COc1ccc2cc(C(=O)NCc3ccccc3)c(=Nc3ccc(C(=O)O)cc3)oc2c1	VP16 counter inconclusive, ELG1 DNA repair inconclusive, TDP1 cell noCPT 13µM, TDP1 cell CPT inconclusive, RORgamma inh inconclusive
O=C(Nc1ccccn1)c1ccc(S(=O)(=O)N2CCCCC2)cc1	ELG1 DNA repair inconclusive, TDP1 cell noCPT inconclusive, TDP1 cell CPT inconclusive (no result: VP16 counter, RORgamma inh)
CCCC(=O)O[C@]1(C(=O)COC(C)=O)CC[C@H]2[C@@H]3C[C@H](F)C4=CC(=O)C=C[C@]4(C)[C@@]3(F)[C@@H](O)C[C@@]21C	TDP1 cell noCPT inconclusive, TDP1 cell CPT 23.7µM!, IL-1B inflam inh -75.3
Cc1ccc(NC(=O)Cn2c(=O)n(Cc3nc(C)no3)c(=O)c3cc4c(cc32)OCO4)c(C)c1	none (no result: VP16 counter, ELG1 DNA repair, IL-1B inflam inh, RORgamma inh)
CCC1Oc2ccc(C)cc2N(CC(=O)N(Cc2ccc3c(c2)OCO3)CC2CCCO2)C1=O (stereo not drawn)	ELG1 DNA repair inconclusive, TDP1 cell noCPT inconclusive, TDP1 cell CPT inconclusive, IL-1B inflam inh inconclusive
COc1cc(CN2CC(=O)N(c3ccccc3Cl)C2=S)cc(OC)c1OC	VP16 counter inconclusive, ELG1 DNA repair inconclusive, TDP1 cell noCPT inconclusive, TDP1 cell CPT 18.4µM
COc1cc(CNCCN2CCOCC2)ccc1OCc1cccc(Cl)c1	ELG1 DNA repair inconclusive, TDP1 cell noCPT 16µM, TDP1 cell CPT inconclusive, IL-1B inflam inh inconclusive
Cc1occc1C(=O)N1N=C(C2CC2)CC1(O)C(F)(F)F (stereo not drawn)	VP16 counter inconclusive, RORgamma inh 7.94µM
CC1Cc2cc(S(=O)(=O)NCc3ccc(F)cc3)ccc2N1C(=O)C1CCC1 (stereo not drawn)	TDP1 cell noCPT 2.9µM, TDP1 cell CPT inconclusive (no result: VP16 counter, ELG1 DNA repair, IL-1B inflam inh, RORgamma inh)
CC(C)=CCc1c(O)ccc(C(=O)Cc2ccccc2)c1O	TDP1 cell noCPT inconclusive
N#Cc1ccccc1NC(=O)CNc1cc(S(=O)(=O)N2CCOCC2)ccc1NCC1CCCO1 (stereo not drawn)	none (no result: VP16 counter, RORgamma inh)
COc1ccc(S(=O)(=O)N2CCOCC2)cc1NC(=O)CSc1nnc2c(n1)[nH]c1ccccc12	ELG1 DNA repair 23.1µM, TDP1 cell noCPT inconclusive, TDP1 cell CPT inconclusive, RORgamma inh inconclusive
O=C(CC1CCCC1)N1CCN(S(=O)(=O)c2ccccc2)CC1	none (no result: VP16 counter, RORgamma inh)
COc1cc(CCC(=O)NCc2ccc3c(c2)CCN3C(=O)c2cccc(C)c2)cc(OC)c1OC	TDP1 cell noCPT inconclusive (no result: VP16 counter, ELG1 DNA repair, IL-1B inflam inh, RORgamma inh)
COc1ccccc1N1CCN(c2ncnc3n[nH]c(Br)c23)CC1	TDP1 cell noCPT inconclusive, TDP1 cell CPT inconclusive (no result: VP16 counter, ELG1 DNA repair, RORgamma inh)
Cc1ccc2c(C)c(C(=O)N(C)C(C)c3ccon3)oc2c1C (stereo not drawn)	ELG1 DNA repair inconclusive, TDP1 cell noCPT 16µM, TDP1 cell CPT inconclusive
O=c1[nH]cc(C#Cc2ccccc2)c2ncncc12	none (no result: VP16 counter, ELG1 DNA repair, IL-1B inflam inh, RORgamma inh)
COc1ccc2ccc3c(c2c1)N=CC1(O3)N(C)c2ccccc2C1(C)C (stereo not drawn)	TDP1 cell noCPT 23.1µM, TDP1 cell CPT inconclusive, RORgamma inh inconclusive
OCC(O)C1OC(c2ccccc2)OC(CO)C1O (stereo not drawn)	none (no result: VP16 counter, ELG1 DNA repair, RORgamma inh)
CC(=O)OCC(=O)[C@@]1(O)CCC2C3C[C@H](C)C4=CC(=O)C=CC4(C)C3C(O)CC21C (stereo partly drawn)	none (no result: ELG1 DNA repair, TDP1 cell noCPT, TDP1 cell CPT, IL-1B inflam inh)
CC1(C(=O)NS(=O)(=O)C2CC2)CCN(C(=O)c2ccc(F)c(Cl)c2)C1 (stereo not drawn)	none (no result: VP16 counter, ELG1 DNA repair, RORgamma inh)
Cc1sc(NC(=O)CN(Cc2ccccc2)C(=O)C(C)C)c(C(N)=O)c1C	ELG1 DNA repair inconclusive, TDP1 cell noCPT 1.2µM, TDP1 cell CPT 1.8µM
O=C(Cc1ccc(-c2ccccc2)cc1)NNC(=S)NCc1ccco1	VP16 counter inconclusive, ELG1 DNA repair inconclusive, TDP1 cell noCPT 16.4µM, TDP1 cell CPT inconclusive, RORgamma inh 5.62µM
COc1cccc([C@@H]2Oc3ccc(OC)cc3C[C@H]2OC(=O)NS(=O)(=O)c2ccc(F)cc2)c1	none (no result: ELG1 DNA repair, TDP1 cell noCPT, TDP1 cell CPT, IL-1B inflam inh)
Cc1ccccc1OCC(=O)Nc1ccc(S(=O)(=O)N(Cc2ccccc2)c2ccccc2)cc1	TDP1 cell noCPT 5.8µM, TDP1 cell CPT inconclusive (no result: VP16 counter, ELG1 DNA repair, IL-1B inflam inh, RORgamma inh)
O=C(NCCN1C(=O)S/C(=C\c2ccc(Cl)cc2)C1=O)C1=COCCO1	none (no result: VP16 counter, RORgamma inh)
Cc1ccc(-n2c3nc(=O)n(C)c(=O)c-3cc3c(Cl)cccc32)c(C)c1	TDP1 cell noCPT inconclusive (no result: VP16 counter, ELG1 DNA repair, IL-1B inflam inh, RORgamma inh)
COc1cccc(-c2nc(NCc3cnc(C)cn3)c3ccccc3n2)c1	none (no result: ELG1 DNA repair, IL-1B inflam inh)
CCOc1cc(CNCCc2ccc(S(N)(=O)=O)cc2)ccc1OCc1ccccc1	TDP1 cell noCPT 11.6µM, TDP1 cell CPT 11.6µM, IL-1B inflam inh -53.9
Brc1ccccc1Cn1cnc2ccccc21	VP16 counter inconclusive, TDP1 cell noCPT 21µM, TDP1 cell CPT inconclusive, RORgamma inh inconclusive
Cc1ccc(-c2cccc(CN3CCN(C4CCN(C(C)C)CC4)C(CCO)C3)c2)o1 (stereo not drawn)	TDP1 cell noCPT 7.3µM, TDP1 cell CPT inconclusive, IL-1B inflam inh inconclusive
O=C(C[C@H]1C(=O)N(Cc2ccccc2)C[C@@H]1Cc1ccccc1)Nc1ccccc1	ELG1 DNA repair inconclusive, TDP1 cell noCPT 11µM, TDP1 cell CPT 13µM
CCOc1ccc(CCNC(=O)c2[nH]c(C)c(C(C)=O)c2CC)cc1OCC	ELG1 DNA repair inconclusive, TDP1 cell noCPT 23.1µM, TDP1 cell CPT 18.4µM
O=C(CSc1nnc2c(n1)[nH]c1ccc(S(=O)(=O)N3CCOCC3)cc12)Nc1ccccc1Cl	TDP1 cell CPT inconclusive
CCn1c(=O)cc(OCC(=O)N2CCCCCC2)c2ccccc21	ELG1 DNA repair inconclusive
CCCCCN1C(C(=O)c2ccccc2)=C(NC(=O)c2ccccc2Cl)c2ccccc2S1(=O)=O	TDP1 cell noCPT 8.2µM, TDP1 cell CPT inconclusive (no result: VP16 counter, ELG1 DNA repair, IL-1B inflam inh, RORgamma inh)
